Only some compounds are listed: those with a hit (about 9.2% of all), similar ones and a draw of the others.
HPGD inh: qHTS Assay for Inhibitors of HPGD (15-Hydroxyprostaglandin Dehydrogenase) | 150,000 tested, 4.3% active | purified HPGD, NADH fluorescence kinetic, PGE2 substrate | AID 894, 2007 | Potency, µM, for the others: at the highest dose activity change, negative = inhibition, usual class: inhibitors; note: % is set by controls: 0 for no effect and ±100 for the full control effect
Target sequence (P15428 whole entry, looked up): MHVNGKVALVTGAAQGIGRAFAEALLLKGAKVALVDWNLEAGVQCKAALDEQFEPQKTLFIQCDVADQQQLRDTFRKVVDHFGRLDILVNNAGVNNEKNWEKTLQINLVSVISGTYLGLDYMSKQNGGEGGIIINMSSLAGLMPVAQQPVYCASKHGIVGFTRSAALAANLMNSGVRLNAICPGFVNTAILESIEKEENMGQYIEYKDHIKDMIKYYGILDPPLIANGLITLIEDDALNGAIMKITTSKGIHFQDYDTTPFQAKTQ
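NADH formation kinetics: reaction with 30 uM PGE2 and 1 mM NAD+ (final), 20 nM enzyme, Tris-HCl pH 8 with Tween 20, after 15 min compound preincubation at room temperature. Fluorescence change, last versus first of five reads.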
Lamin A splicing: qHTS Assay for Modulators of Lamin A Splicing | Potency, µM (top dose mostly 46.1 µM), for inactives: at the highest dose ratio change, negative = inhibition, usual class: inhibitors | 200,000 tested, 0.01% active | HeLa LMNA splicing GFP/RFP minigene ratio, 48 h | AID 1487, 2009; active = well fitted inhibition curve with a large enough effect in the signal ratio, with a control signal flat, not every such curve was filed as active; inconclusive = small, poorly fitted or top-dose-only effect, or effect the other way, or a change in a side signal; the % refers to the signal ratio; note: % is set by controls: 0 for no effect and ±100 for the full control effect
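Read-out is the ratio of GFP to DsRed2 object intensity, acquired by 488 nm laser-scanning cytometry on HeLa lamin A-EGFP minigene reporter cells. Compound incubation 48 hrs at 37 °C in Opti-MEM with 2% FBS; DMSO 0.5% final.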
HTT ATP protect: qHTS Multiplex Assay to Identify Dual Action Probes in a Cell Model of Huntington: Cytoprotection (ATP); AID 1471, 2008; 230,000 tested, 0.14% active; Potency, µM (series often up to 56.4 µM), for inactives: cytoprotection (ATP increase), most hits filed as activators; PC12 HTT-Q103 induced, cytoprotection, ATP luminescence, 40 h; active = well fitted curve in the direction sought with a large enough effect; inconclusive = small, poorly fitted or top-dose-only effect, or another doubt; inactive = no such curve, though single readings can be large; an effect the other way counts as inactive or inconclusive; note: % of control where 0% means no effect; nearly all actives have a fitted effect of over 45% in size
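PC12 cells with ecdysone-inducible HTT exon 1 Q103-GFP, induced with 100 nM tebufenozide and co-treated with library compounds in a dose series (1536-well, 1500 cells/well). Cytoprotection read as ATP content by ATPlite luminescence.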
KDM4E inh: qHTS Assay for Inhibitors of Human Jumonji Domain Containing 2E (JMJD2E); Lysine-specific demethylase 4E (Homo sapiens), B2RXH2; JMJD2E catalytic domain, FDH-coupled NADH fluorescence (FDH is formaldehyde dehydrogenase); Potency, µM (titrated, usually from 57.1 µM), for the others: top-dose activity change, negative = inhibition, hits mostly inhibitors; 230,000 tested, 1.6% active;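 note: 0% = wells with enzyme and -100% = buffer wells without enzyme; nearly all actives have a fitted effect of over 50% in size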
ALDH1A1 block: qHTS Assay for Inhibitors of Aldehyde Dehydrogenase 1 (ALDH1A1); Purified ALDH1A1, NADH fluorescence, propionaldehyde substrate; AID 1030, 2008; Potency, µM (top dose mostly 75.3 µM), for the others: at the top dose activity, negative = inhibition, actives largely listed as inhibitors; Aldehyde dehydrogenase 1A1 (Homo sapiens), P00352; 220,000 tested, 7.3% active;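 note: plate controls were no enzyme wells and a reference inhibitor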
Target sequence (P00352 whole entry, looked up): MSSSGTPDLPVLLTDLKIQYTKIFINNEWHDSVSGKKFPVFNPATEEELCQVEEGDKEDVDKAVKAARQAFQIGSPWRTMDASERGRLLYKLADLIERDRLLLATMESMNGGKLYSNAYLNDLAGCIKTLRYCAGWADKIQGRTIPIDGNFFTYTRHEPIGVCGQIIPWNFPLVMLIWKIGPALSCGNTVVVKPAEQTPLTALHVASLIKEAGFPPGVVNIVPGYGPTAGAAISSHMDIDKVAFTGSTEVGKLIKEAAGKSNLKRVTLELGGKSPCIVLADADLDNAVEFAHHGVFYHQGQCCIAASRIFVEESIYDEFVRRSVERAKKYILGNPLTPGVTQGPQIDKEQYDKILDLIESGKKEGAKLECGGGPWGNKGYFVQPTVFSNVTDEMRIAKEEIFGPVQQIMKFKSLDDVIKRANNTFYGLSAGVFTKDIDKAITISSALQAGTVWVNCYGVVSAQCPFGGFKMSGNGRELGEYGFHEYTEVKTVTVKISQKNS
HttQ103 aggreg: qHTS Multiplex Assay to Identify Dual Action Probes in a Cell Model of Huntington: Aggregate Formation (GFP); 220,000 tested, 1.1% active; Potency, µM (titrated, usually from 46.1 µM), without a hit: top-dose activity change, negative = inhibition, most hits filed as inhibitors; AID 1688, 2009; PC12 HttQ103-GFP aggregates, Acumen cytometry, 40 h; active = well fitted curve in the direction sought with a large enough effect; inconclusive = small, poorly fitted or top-dose-only effect, or another doubt; inactive = no such curve, though single readings can be large; an effect the other way counts as inactive or inconclusive; note: % is set by controls: 0 for no effect and ±100 for the full control effect; nearly all actives have a fitted effect of over 60% in size
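PC12/HTTQ103-GFP, ecdysone-inducible; teb 100 nM; cpd qHTS titration; GFP aggregates read on laser cytometer, Ex 488/Em 500-530 nm.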
* marks the source's active call; other numbers are inactive results; ? = inconclusive; nt = no result shown; ! = a repeat was not active; [ ] = dose if it differs, or a comment. Unless noted, calls come from the whole dose curve; as a rule, active = well fitted inhibition curve with a large enough effect (not every such curve was filed as active); inconclusive = small, poorly fitted or top-dose-only effect, or another doubt; inactive = no such curve, though single readings can be large or run the other way. Potency is the fitted concentration of half-maximal effect.

SMILES	HPGD inh	Lamin A splicing	HTT ATP protect	KDM4E inh	ALDH1A1 block	HttQ103 aggreg
COc1cccc(N=Nc2c(O)[nH]c(=S)[nH]c2=O)c1	nt	nt	5%[10 µM]	-6%	25µM*	22%[9.22 µM]
Ic1ccccc1CN[C@@H]1C2CCN(CC2)[C@H]1C(c1ccccc1)c1ccccc1	nt	nt	-23%[1.9 µM]	nt	nt	nt
O=C(CN1CCCCC1)c1cccc(Br)c1	-2%	-8%	-7%[10 µM]	-3%	1.4µM*	1%
CC(C)=C[C@H]1[C@@H](C(=O)OCc2cc3c(cc2Cl)OCO3)C1(C)C	-7%	nt	-3%[10 µM]	nt	-13%[13.5 µM]	nt
O=[N+]([O-])c1ccc(O[C@H]2O[C@@H](CO)[C@@H](O)[C@@H](O)[C@@H]2F)c([N+](=O)[O-])c1	nt	nt	-21%[1.9 µM]	nt	nt	nt
COc1ccc(C2C(C(=O)N3CCC4(CC3)OCCO4)c3cc(OC)c(OC)cc3C(=O)N2C)cc1 (stereo unspecified)	-16%	-6%	4%[10 µM]	-19%	14µM*	-17%
C[N+]1(C)CCO[C@@](O)(c2ccc(-c3ccc([C@]4(O)C[N+](C)(C)CCO4)cc3)cc2)C1	nt	nt	-5%[1.9 µM]	nt	nt	nt
COCc1cc(C)c(C#N)c(=S)[nH]1	?	-1%	-14%	0%	?	1%
COc1ccc(OC)c(N2C(=O)NC(=O)/C(=C\c3ccc([N+](=O)[O-])s3)C2=O)c1	nt	-54%[46 µM]	-9%	22µM*	25µM*	?
CN1C(=O)C(=Cc2ccc(N3CCCCCC3)o2)C(=O)N(C)C1=S	-15%	8%	-35%	5%	?	-24%
CC(C)C[C@H]1C(=O)N2CCC[C@@H]2[C@]2(O)O[C@](NC(=O)[C@H]3C=C4c5cccc6[nH]cc(c56)C[C@H]4N(C)C3)(C(C)C)C(=O)N12	nt	nt	0%	nt	nt	nt
CNC(C)[C@H](O)c1ccccc1 (stereo partly specified)	-2%	nt	17%	4%	7%	nt
C=C(C)[C@H]1Cc2c(ccc3c2O[C@H]2COc4cc(OC)c(OC)cc4[C@@H]2C3=O)O1	nt	nt	-41%[1.9 µM]	nt	nt	nt
CCCc1cc2c(n1Cc1cccc(Cl)c1)C(C)C1CN(C(=O)c3ccccc3)C(C)(C(=O)OC)C21 (stereo unspecified)	?	nt	-34%	-7%	?	nt
COC(=O)N(c1ccccc1)P1(=S)OCCO1	8.9µM*	3%	-25%	-3%	4µM*	3%
C=CCc1cc(C=C2C(=O)N(C)C(=O)N(C)C2=O)cc(OCC)c1OCc1ccccc1	14µM*	0%	nt	-20%	25µM*	0%
O=C(O)/C=C(\CC(=O)O)C(=O)O	-7%	5%	-8%[10 µM]	?	0%[13.5 µM]	nt
Oc1ccc(Cl)cc1CN1CCN(Cc2ccccc2)CC1	0%	-5%	-9%	4%	15%	-12%
NS(=O)(=O)c1ccc(-c2ccc([As](=O)(O)O)cc2)cc1	-11%	nt	3%[10 µM]	nt	4%[13.5 µM]	nt
CN(C)c1ccc(C=C2C(=O)NC(=O)NC2=O)cc1[N+](=O)[O-]	nt	-19%[46 µM]	-27%	2%	?	-7%
O=C(O)CCn1cc(C=C2C(=O)NC(=S)NC2=O)c(-c2cccc(Cl)c2)n1	nt	nt	-3%[10 µM]	?	3.5µM*	2%[9.22 µM]
O=C(O)CS(=O)(=O)C(c1ccccc1)c1ccccc1	-9%	nt	1%[10 µM]	nt	3%[13.5 µM]	nt
[N-]=[N+]=[N-]	-10%	nt	6%	nt	18µM*	nt
N#C/C(=C\c1cccc(O)c1)C(=O)O	-30%	2%	nt	?	-9%	nt
O=C(c1ccc2c(c1)OCO2)N1CCC2(CC1)OCCO2	25µM*	4%	-7%	2%	5%	-8%
SMILES	HPGD inh	Lamin A splicing	HTT ATP protect	KDM4E inh	ALDH1A1 block	HttQ103 aggreg
C[C@@H]1O[C@H](OC2[C@@H](O)[C@H](O)C(O)[C@H](O)[C@H]2O)[C@@H](N)C[C@@H]1N=C(N)C(=O)O (stereo partly specified)	-1%	nt	-12%[10 µM]	nt	-10%[13.5 µM]	nt
O=c1c(O)c(-c2ccc(O)c(O)c2)oc2cc(O)cc(O)c12	20µM*!	?	?	14µM*	13µM*!	-26%
N#CS.N=C=S.N=C=S.[Cu].[NH2-].[NH2-].[NH2-].[NH2-].c1ccc2ncccc2c1	-3%	nt	-9%[10 µM]	nt	3.5µM*	nt
CC(C)c1ccc2c(c1O)CCC1C3=C(CC[C@]21C)C(=O)OC3 (stereo partly specified)	-19%	-7%	nt	0%	-3%	nt
O=C(O)c1cc(Cl)ccc1Cl	-7%	nt	1%	nt	?	nt
COC(=O)c1ccccc1N	-17%	nt	-2%	nt	?	nt
c1ccc(CCCN2CCN(CCOC(c3ccccc3)c3ccccc3)CC2)cc1	-10%	?	?	-10%	-16%	nt
Cc1ccccc1-n1c(O)c(/C=C2/C(c3ccccc3)=Nc3ccccc32)c(=O)[nH]c1=O	28µM*	?	-38%[1.9 µM]	2%	?	-5%
CCOC(=O)N1CCN(C(=O)c2ccc3c(=O)n(CCC4=CCCCC4)c(=S)[nH]c3c2)CC1	-14%	1%	-8%	0%	7.9µM*	6%
C=CCNC(=S)/N=C/c1c(O)[nH]c(=O)[nH]c1=O	nt	nt	-3%	2.5µM*	3%	23%
COC(=O)[C@H](N)CCCN=C(N)N[N+](=O)[O-]	nt	nt	8%[1.9 µM]	nt	nt	nt
Cc1ccc(-c2nn(C)c(=O)c3ccccc23)cc1CNC(=O)/C=C/c1ccccc1	?	?	-68%	?	22µM*	?
O=C(Nc1ccc(Br)cc1)c1cc(Br)cc(Br)c1O	-12%	?	-83%	nt	?	?
Cn1cc2c([N+](=O)[O-])cc([N+](=O)[O-])cc2n1	nt	-4%[46 µM]	-42%	-3%	?	21%
COc1ccc(C(=O)Nc2sc3c(c2C(=O)O)CC(C)(C)OC3)cc1	?	?	nt	-26%	20µM*	-5%
Cc1cccc(C2=NCC(=O)N(CC(=O)NCc3ccco3)c3sc4c(c32)CCCC4)c1	28µM*	-4%	-4%	-2%	20µM*	11µM*
CC(C)C[C@H]1C(=O)N2CCCC2[C@]2(O)O[C@](NC(=O)[C@@H]3C=C4c5cccc6[nH]c(Br)c(c56)C[C@H]4N(C)C3)(C(C)C)C(=O)N12 (stereo partly specified)	-27%	?	?	?	1%	14%
COc1ccc(C(C)=O)cc1COC(=O)c1ccc2ccccc2n1	nt	16%[46 µM]	22%[10 µM]	-12%	14µM*	13%
CC(C)(O)[C@H]1[C@H]2OC(=O)[C@@H]1[C@]1(O)C[C@H]3O[C@]34C(=O)O[C@H]2[C@]14C (tested in a mixture with another compound)	nt	nt	11%[1.9 µM]	nt	nt	nt
